Hit rate of the full screen: of about 190,000 compounds, about 1,300 (0.68%) were called active. The full list was thinned out, with actives kept by preference. Values without a mark were called inactive. No stated cut-off is given here; in the data, active means inhibition above about 50%; inactive means the rest.

The target in the assay is Mannose-6-phosphate isomerase (Homo sapiens) (UniProt P34949). Kind of assay: MPI inhibition at elevated mannose 6-phosphate – biochemical, fluorescence intensity, high mannose 6-phosphate, primary screen (AID 1220). The conditions noted are these: recombinant PMI enzyme, coupled fluorescence intensity; at 20 µM; hits give high values.
Sequence of Mannose-6-phosphate isomerase (Homo sapiens) (P34949 whole entry, looked up): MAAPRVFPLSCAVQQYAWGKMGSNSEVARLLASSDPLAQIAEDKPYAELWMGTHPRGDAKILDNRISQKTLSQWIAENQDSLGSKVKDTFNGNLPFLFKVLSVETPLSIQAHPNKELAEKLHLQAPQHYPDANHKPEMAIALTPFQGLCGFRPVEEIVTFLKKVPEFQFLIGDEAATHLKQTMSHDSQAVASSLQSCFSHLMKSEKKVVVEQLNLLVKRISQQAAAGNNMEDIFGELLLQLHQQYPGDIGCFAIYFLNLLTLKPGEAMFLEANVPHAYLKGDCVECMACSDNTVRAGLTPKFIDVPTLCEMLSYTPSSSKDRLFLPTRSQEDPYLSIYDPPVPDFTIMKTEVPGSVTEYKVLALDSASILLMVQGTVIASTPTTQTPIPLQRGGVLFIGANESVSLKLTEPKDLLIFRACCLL
For the compound `O=C(NCC1CCCO1)C(c1ccc(F)cc1)N(CC1CCCO1)C(=O)c1ccc(-c2ccccc2)[nH]1` (stereo not drawn), the inhibition is -8.3%.
Take `CCOC(=O)C1=C(N)N2C(=O)C(C)SC2=C(C(=O)OC)C1c1cccc(OC)c1` (stereo not drawn): the inhibition was 2.8%.
`CCOc1ccc2nc(NC3=NCN(Cc4ccco4)CN3)nc(C)c2c1`: the inhibition is -0.5%.
For `CCCC(=O)Nc1nc(C)c(-c2csc(Nc3ccc(Cl)cc3)n2)s1`, the inhibition was 38.4%.
As for `COc1ccc(OC)c(-n2c(-c3cccc(S(=O)(=O)N(C)C)c3)n[nH]c2=S)c1`, the figure is 15.9%.
With `Cc1ccc(C)n1-c1ccc(C(=O)O)cc1`, the inhibition was 0.2%.
In the case of `CS(=O)(=O)N1CCN(c2ccccc2NC(=O)CSc2nnc(-c3ccco3)o2)CC1`, the inhibition was 0.5%.
`CCOc1cc(NC(=S)Nc2cccc(OC)c2)c(OCC)cc1NC(=O)C1CC1`: the inhibition was 56.8% (active).
As for `CCN=c1sc(C(=O)OC)cc(=O)n1CC`, the figure is 3.7%; as for `Cc1ccc(NC(N)=S)cc1`, -4.6%.
In the case of `Cc1cc2ccccn2c1C(=O)c1ccc(Cl)c([N+](=O)[O-])c1`, the inhibition is 3.4%.
Consider `O=C(N/N=C/c1cccc([N+](=O)[O-])c1)c1ccc(COc2ccccc2-c2ccccc2)cc1`, for which the inhibition is 0.3%.
As for `O=C(O)CC1SC(=O)N(Cc2ccccc2)C1=O` (stereo not drawn), the figure is 8.1%; as for `COc1cc(-c2n[nH]c(=S)n2-c2cc(C(F)(F)F)ccc2Cl)cc(OC)c1OC`, 8.8%; as for `CN1CCC(N2CCCC(C(=O)O)C2)CC1` (stereo not drawn), -1.5%.
As for `CCOC(=O)c1cnc2ccc(OCC)cc2c1NCc1cccnc1`, the figure is 62.8% (active); as for `CCc1ccc(-n2c(Cc3ccccc3)n[nH]c2=S)cc1`, 10.9%.
The same measure for `CC(C)CSc1n[nH]c(N)n1`: -6.6%; for `CCN(CC)C(=O)CSc1nc2ccccc2c(=O)n1OC`: 4.5%; for `CSc1ccccc1NC(=O)CN(C)CC(=O)Nc1ccccc1F`: -13.9%.
As to `CC1CCC(C(C)C)C(OC(=O)COC(=O)c2ccc(N)cc2)C1` (stereo not drawn), the inhibition is 16.2%.
On to `N#CC1=C(N)Oc2cc3ccccc3cc2C1c1cccs1` (stereo not drawn), for which the inhibition is 7.9%.
As to `COc1ccc(OC)c(-n2c(N)c(C(=O)NCC3CCCO3)c3nc4ccccc4nc32)c1` (stereo not drawn), the inhibition is 17.6%.
In the case of `COc1ccc(/C=C2\CC/C(=C\c3ccc(OC)c(OC)c3)C2=O)cc1OC`, the inhibition is 20.6%.
Consider `COc1ccc(C(=O)NC(=S)NNC(=O)c2ccc(NC(=O)C(C)C)cc2)cc1`, for which the inhibition is -10.9%.
Take `O=C1c2ccccc2-c2onc3ccc(NCCCn4ccnc4)c1c23`: the inhibition was 14.4%.
In the case of `COc1cc(OC)cc(C(=O)N2CCCc3ccccc32)c1`, the inhibition is 12.7%.
As for `COc1ccc2c(c1)Cc1sc(NC(=O)c3cccnc3)nc1-2`, the figure is 64.2% (active); as for `CCOC(=O)c1c(NC(=O)CN2C(=O)c3ccccc3C2=O)sc(Cc2ccc3c(c2)OCO3)c1C`, 51.5% (active); as for `Cn1c(=O)[nH]c(=O)c2c1nc(N1CCCC1)n2CC(O)COc1ccccc1` (stereo not drawn), 3.3%.
The same measure for `CSc1ccc(/C=N/NC(=O)CN2CCN(Cc3ccccc3Cl)CC2)cc1`: 0.4%; for `CCC(=O)NC(=S)Nc1cccc(NC(=O)c2ccco2)c1`: 9.6%; for `Oc1cc2c(cc1C(c1ccc(Cl)c(Cl)c1)N1CCCC1)OCO2` (stereo not drawn): 59.9% (active).
`Cc1sc(NC(=O)CCCC(=O)O)c(C(N)=O)c1-c1ccccc1`: the inhibition is -5.5%.
For `Cc1ccc(NC(=S)N2CCCN(Cc3ccc(F)cc3)C2)c(C)c1`, the inhibition was -3.7%.
As for `Cc1cccc(NCN2C(=O)C3C4C=CC(C4)C3C2=O)c1` (stereo not drawn), the figure is 3.7%; as for `Cc1cc(C)c(S(=O)(=O)/N=C2\C=CC(=O)C(Cl)=C2)c(C)c1`, -6.5%.
Turning to `COC(=O)COC(=O)c1ccc(Oc2nc(OC)nc(N(C)C)n2)cc1`, the inhibition is 8.1%.
The same measure for `Oc1[nH]c2ccccc2c1/C=N/c1nccs1`: -1%; for `Nc1nc2nccc(-c3ccccn3)n2n1`: 4.4%; for `O=C(O)c1cc(NCc2c(F)cccc2Cl)ccc1N1CCOCC1`: 2.7%.
Turning to `O=C(CCCN1C(=O)/C(=C\c2ccco2)SC1=S)Nc1ccc2ccccc2c1`, the inhibition was -8.1%.
Regarding `FC(F)(F)c1ccc(N2CCOCC2)c(NC2=NCCCCC2)c1`, the inhibition is 2.9%.
As for `COC(=O)c1ccccc1NC(=O)N[C@@H](C)C(=O)OC`, the figure is -13.4%; as for `CC1(C)Cc2c(ccc3ccccc23)/C(=C/C(=O)N2CCCCC2)N1`, -2.6%; as for `COC(=O)C1=C(C)N(CCc2ccc(OC)c(OC)c2)C(=O)C1`, -10.6%.
On to `Cc1ccc(S(=O)(=O)O/N=C2\CCCc3ccccc32)cc1`, for which the inhibition is -0.1%.
For `COC(=O)c1ccccc1NC(=O)N1CCN(C(=O)c2ccco2)CC1`, the inhibition was 13.1%.
As to `COc1ccc(/C=C(\C#N)c2nc3ccc(C)cc3[nH]2)cc1Oc1ccc(C(F)(F)F)cc1[N+](=O)[O-]`, the inhibition is 1.7%.
For the compound `COc1ccc(C(=O)Nc2cccc(C(C)=O)c2)cc1OC`, the inhibition is -4.1%.
As for `CN1COc2ccc3ccccc3c2C1`, the inhibition was 67.8% (active).
Take `O=C(O)CCN1C(=O)/C(=C/c2ccc(-c3nc4ccccc4s3)o2)SC1=S`: the inhibition is 54.7% (active).
With `O=C(CN1CCN(C2CCCCC2)CC1)Nc1ccc(Br)cc1`, the inhibition was -11.2%.
The same measure for `COc1cc(-c2nc3ccccn3c2/N=C/c2cccc(OC)c2O)ccc1O`: 61.6% (active); for `Cc1ccc(NC(=S)NN(C)c2cc(C)nc(C)n2)cc1`: -11%.
On to `CCCN1C(=O)S/C(=C\c2ccc(N3CCOCC3)o2)C1=O`, for which the inhibition is 52.4% (active).
Turning to `CCOC(=O)C1CCN(c2cc(=O)n(-c3ccccc3Cl)c(=O)[nH]2)CC1`, the inhibition is -1.4%.
Consider `Cn1ncc(N=Cc2c(O)ccc3ccccc23)c1C(=O)Nc1cccc(Cl)c1`, for which the inhibition was 64% (active).
As for `O=C1C=C(Nc2ccccc2)c2ccccc2C1=O`, the inhibition was 64.6% (active).
In the case of `COc1ccc(/C=N/OCC(=O)Nc2ccc3c(c2)OCO3)c(OC)c1`, the inhibition is 10.9%.
With `COCCN=C1NN=C(c2cc(C)n(CC3CCCO3)c2C)CS1` (stereo not drawn), the inhibition was 54.9% (active).
On to `Cc1cc(C)nc(NS(=O)(=O)c2ccc(Br)s2)c1`, for which the inhibition is 42.1%.
The same measure for `COc1cccc(=O)c2c(C)n(-c3cc(C)cc(C)c3)c(C)c12`: 29.9%; for `CCn1c(C)cc(C=C2C(=O)c3ccccc3C2=O)c1C`: 20.2%; for `COc1ccc2c(c1)Cc1sc(NC(=O)c3ccco3)nc1-2`: 45.8%.
On to `CC(C)(C)NC(=S)Nc1cccc(C(F)(F)F)c1`, for which the inhibition is 2.1%.
The same measure for `O=c1c(N2CCOCC2)nsnc1N1CCOCC1`: 53.3% (active); for `O=C(CCc1ccc(S(=O)(=O)NCCc2ccccc2)cc1)Nc1ccc2c(c1)OCCO2`: -3.2%.
The same measure for `O=C1C2C3C=CC(C3)C2C(=O)N1Cc1ccccc1` (stereo not drawn): 10%; for `COc1ccc(NC(=O)c2ccco2)cc1N`: 58.3% (active).
`CCOc1cc(NC(=S)NCC2CCCO2)c(OCC)cc1NC(=O)c1ccccc1` (stereo not drawn): the inhibition was 17.7%.
With `CCCOc1ccc(N2C(=O)CC(N3CCC(O)(c4cccc(C(F)(F)F)c4)CC3)C2=O)cc1` (stereo not drawn), the inhibition was 7.5%.
Take `CC(C(=O)NC1CCCC1)N(Cc1ccco1)C(=O)c1snc(C(=O)NC2CCCC2)c1N` (stereo not drawn): the inhibition is 4%.
Take `O=C(COc1cccc2cccnc12)Nc1ccccc1`: the inhibition was 5.4%.
Turning to `CC(C)(C)NC(=O)NC(=O)CN1CCN(c2ccccc2)CC1`, the inhibition is -4.3%.
The same measure for `CN(C)c1ccc(NC(=O)N2CCOCC2)cc1`: 63.7% (active); for `CCC(=O)Nc1cc(Cl)ccc1C(=O)O`: -13.8%; for `S=C(Nc1ccc(Cl)cc1)Nc1cccc2cnccc12`: 12.2%.
As for `Cc1cccc(-c2n[nH]c(=S)n2C)c1`, the inhibition is -8.8%.
As for `Cn1c2c(c(=O)n(C)c1=O)[C@@H]1c3c(ccc4ccccc34)OC[C@@H]1CO2`, the inhibition was -2.5%.
As to `Cc1ccc2cccc(OCCOCCOc3ccccc3Br)c2n1`, the inhibition was 35.7%.
The same measure for `COCCNCC1C(Oc2ccc(Cl)cc2)C(=O)N1c1ccccc1C` (stereo not drawn): 50.7% (active); for `O=[N+]([O-])c1ccc(SCc2ccco2)cc1N1CCOCC1`: 1.4%.
For the compound `CNC(=O)CSc1nnnn1-c1cc(C)ccc1C`, the inhibition is 5.1%.
Turning to `Cc1c(NC(=S)NC(NC(=O)C(C)C)C(Cl)(Cl)Cl)c(=O)n(-c2ccccc2)n1C` (stereo not drawn), the inhibition is 1.4%.
Regarding `COc1cccc(C2CC(=O)N3CN(c4ccccc4F)CSC3=C2C#N)c1` (stereo not drawn), the inhibition is -11.4%.
As to `CC(C)(C)c1csc(NC(=O)Nc2ccccc2)n1`, the inhibition is 7.8%.
As to `O=C(Nc1ccccc1NC(=O)C1CCCO1)c1ccco1` (stereo not drawn), the inhibition is 51.8% (active).
Take `Nc1c(N2CCCC2)cc(Cl)c2nonc12`: the inhibition was 55.1% (active).
Take `Cc1ccc(C(=O)NCc2ccccc2)cc1Br`: the inhibition is 12.6%.
`Cc1sc2ncnc(SCC(=O)N3CCN(C(=O)c4ccco4)CC3)c2c1C`: the inhibition is 6.2%.
For `Cc1ccc(S(=O)(=O)n2cnc3ccccc32)c(C)c1`, the inhibition was 81.3% (active).
Take `N#Cc1nc(-c2cccs2)oc1NCC1CCCO1` (stereo not drawn): the inhibition is 0.2%.
For the compound `CC1=CC(=O)C=C(C)C1=NOC(=O)/C=C\c1ccccc1`, the inhibition is 22%.
Consider `CSc1ccc(C2C(C#N)=C(N)N(c3ccccc3)C3=C2C(=O)CCC3)cc1` (stereo not drawn), for which the inhibition was 29.9%.
The same measure for `N#C/C(=C\c1cc(Cl)ccc1O)C(=O)NC1CCCCC1`: 10.6%.
For the compound `Clc1ccc(C2NCCc3sccc32)cc1` (stereo not drawn), the inhibition is 10.9%.
For `O=C(CSc1nnc(SCc2ccccc2)s1)N/N=C/C=C\c1ccco1`, the inhibition is -23%.

The term inhibition denotes the drop in the measured response relative to a control, in per cent.

The values above are taken from PubChem BioAssay AID1220 (Sanford-Burnham Center for Chemical Genomics, 2008).
